According to PubChem BioAssay (NCI):
Compounds without any hit were thinned out: in the full panel of roughly 83,000, 20% have a hit.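 Each cell line was grown in a 96-well plate and treated with one concentration of compound for 48 hours. Values below 10 were considered active.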 Calls of active or inactive are those of the source.

Legend:
Assay in all cases: NCI-60 one-dose screen, 48 h (100 = growth as untreated, 0 = no growth, -100 = all killed)
Details in all cases: 10 µM unless noted
SK-MEL-2 melanoma = test system: SK-MEL-2 melanoma
EKVX NSCLC = test system: EKVX NSCLC
SN12C renal = test system: SN12C renal
UO-31 renal = test system: UO-31 renal
TK-10 renal = test system: TK-10 renal
ACHN renal = test system: ACHN renal
CAKI-1 renal = test system: CAKI-1 renal
A498 renal = test system: A498 renal
CCRF-CEM leukemia = test system: CCRF-CEM leukemia
MOLT-4 leukemia = test system: MOLT-4 leukemia

Measured: growth

CCC(C)N(CCNc1cc(OC)cc2cccnc12)CC(C)C (stereo unspecified)
inactive: SK-MEL-2 melanoma 110% | EKVX NSCLC 95.5% | SN12C renal 101% | UO-31 renal 67.2% | TK-10 renal 101% | ACHN renal 85.6% | CAKI-1 renal 94.1% | A498 renal 92.8% | CCRF-CEM leukemia 90.9% | MOLT-4 leukemia 87.4%

CCCCCCCCCCCCCCCCOCCCOP(=O)(O)C1CCCN(O)C1=O (stereo unspecified)
inactive: SK-MEL-2 melanoma 36% | EKVX NSCLC 33.9% | SN12C renal 16.3% | TK-10 renal 33.1% | ACHN renal 10.5% | CAKI-1 renal 16.6%
active: UO-31 renal 5.07% | A498 renal 1.39% | CCRF-CEM leukemia 5.85% | MOLT-4 leukemia 7.18%

COc1ccc(Cc2cnc(NC(=O)c3cc(C)oc3C)s2)cc1
inactive: SK-MEL-2 melanoma 47.7% | EKVX NSCLC 36.8% | SN12C renal 42.7% | UO-31 renal 39.6% | TK-10 renal 58% | ACHN renal 40.3% | CAKI-1 renal 25.3% | A498 renal 16.5% | CCRF-CEM leukemia 29.3% | MOLT-4 leukemia 19.2%

CC1CN(S(=O)(=O)c2oc(-c3ccc(Cl)cc3)nc2C#N)CC(C)O1 (stereo unspecified)
inactive: SK-MEL-2 melanoma 75.5% | EKVX NSCLC 101% | SN12C renal 85.5% | UO-31 renal 90.4% | ACHN renal 28.1% | CAKI-1 renal 91.2% | A498 renal 78.7%
active: TK-10 renal -54% | CCRF-CEM leukemia -2.97% | MOLT-4 leukemia -10.6%

CN(C)c1ccc(-c2c(C#N)c(N)nn2C(=O)c2ccc(NC(=O)c3ccccn3)cc2)cc1
inactive: SK-MEL-2 melanoma 105% | EKVX NSCLC 91.6% | SN12C renal 101% | UO-31 renal 80.7% | TK-10 renal 110% | ACHN renal 87.2% | CAKI-1 renal 77.3% | A498 renal 96.6% | CCRF-CEM leukemia 51.5% | MOLT-4 leukemia 99.5%

CCOC(=O)n1cc(-c2nonc2-c2cn(C(=O)OCC)c3ccc(Br)cc23)c2ccccc21
inactive: SK-MEL-2 melanoma 87.5% | EKVX NSCLC 73.3% | SN12C renal 88.1% | UO-31 renal 46.9% | TK-10 renal 90.8% | ACHN renal 64.5% | CAKI-1 renal 60.1% | A498 renal 82.3% | CCRF-CEM leukemia 87.7% | MOLT-4 leukemia 72.2%

N#Cc1c(-c2ccc(Cl)cc2)nc(NN2C(=O)c3ccccc3C2=O)nc1N1CCOCC1
inactive: SK-MEL-2 melanoma 110% | EKVX NSCLC 103% | SN12C renal 99.9% | UO-31 renal 84.4% | TK-10 renal 100% | ACHN renal 104% | CAKI-1 renal 90.4% | A498 renal 94.7% | CCRF-CEM leukemia 103% | MOLT-4 leukemia 97.8%

C#CCOc1cccc(Nc2ncnc3cc(NC(=O)C=C)ccc23)c1
active: TK-10 renal -12.6% | CCRF-CEM leukemia 2.9% | MOLT-4 leukemia 7.88%
inactive: SK-MEL-2 melanoma 25.3% | EKVX NSCLC 32.5% | SN12C renal 13.2% | UO-31 renal 16.8% | ACHN renal 17.2% | CAKI-1 renal 16% | A498 renal 26.8%

O=C(OC(CO)C(=O)NC12CC3CC(CC(C3)C1)C2)c1ccc(Cl)cc1 (stereo unspecified)
inactive: SK-MEL-2 melanoma 106% | EKVX NSCLC 96.9% | SN12C renal 109% | UO-31 renal 88.7% | TK-10 renal 102% | ACHN renal 100% | CAKI-1 renal 99.4% | A498 renal 103% | CCRF-CEM leukemia 88.8% | MOLT-4 leukemia 98.7%

O=C(/C=C/c1cccc(Cl)c1)c1ccc(Nc2nc(Nc3ccc(F)cc3)nc(Nc3ccc(Cl)cc3)n2)cc1
inactive: SK-MEL-2 melanoma 72.2% | EKVX NSCLC 139% | SN12C renal 136% | UO-31 renal 94.6% | TK-10 renal 127% | ACHN renal 116% | CAKI-1 renal 112% | A498 renal 124% | CCRF-CEM leukemia 103% | MOLT-4 leukemia 94%

O=C(CN1C(=O)S/C(=C\C(Cl)=C\c2ccccc2)C1=O)NCCc1ccc(O)cc1
inactive: EKVX NSCLC 44.4% | SN12C renal 16% | TK-10 renal 24.1% | CAKI-1 renal 39.3% | A498 renal 94.2%
active: SK-MEL-2 melanoma 6.1% | UO-31 renal -50.7% | ACHN renal -69.3% | CCRF-CEM leukemia 6.23% | MOLT-4 leukemia 5.15%

COC1=CC(c2ccc[nH]2)=N/C1=C\c1[nH]c(C)c(C(=O)OC(C)C)c1C
active: SK-MEL-2 melanoma -61.6% | EKVX NSCLC -41.9% | SN12C renal -2.47% | UO-31 renal -87.5% | TK-10 renal 3.42% | ACHN renal -82.9% | CAKI-1 renal -32.4% | A498 renal -37.8% | MOLT-4 leukemia -5.6%
inactive: CCRF-CEM leukemia 13.5%

CCOC(=O)c1cc(C)n(-c2ccc(C(=O)O)cc2)c1C
active: ACHN renal 2.34%
inactive: SK-MEL-2 melanoma 32% | EKVX NSCLC 118% | SN12C renal 87.9% | UO-31 renal 86.7% | TK-10 renal 93.5% | CAKI-1 renal 79.7% | A498 renal 111% | CCRF-CEM leukemia 92.2% | MOLT-4 leukemia 92.3%

COc1cccc(/C=C2\COc3ccc(O)c(O)c3C2=O)c1
inactive: SK-MEL-2 melanoma 57.1% | EKVX NSCLC 60.2% | TK-10 renal 21.5% | A498 renal 111%
active: SN12C renal -54.3% | UO-31 renal -93.3% | ACHN renal -79.2% | CAKI-1 renal 0.272% | CCRF-CEM leukemia 3.04% | MOLT-4 leukemia 2.08%

CC1=C([Se]CC(OC(=O)CC[Se]c2ccccc2)C(=O)NC(C)(C)C)C(=O)c2ccccc2C1=O (stereo unspecified)
active: SK-MEL-2 melanoma 9.93% | EKVX NSCLC -65.4% | SN12C renal -62.5% | UO-31 renal -12% | TK-10 renal -89.8% | ACHN renal -55.5% | CAKI-1 renal -34.3% | A498 renal -26.4% | CCRF-CEM leukemia -10.8% | MOLT-4 leukemia -31.6%

Nc1nc2ccccc2c2c(=O)c3cccc(Cl)c3sc12
inactive: SK-MEL-2 melanoma 108% | EKVX NSCLC 83.8% | SN12C renal 82.4% | UO-31 renal 75.4% | TK-10 renal 83.6% | ACHN renal 86.8% | CAKI-1 renal 79% | A498 renal 122% | CCRF-CEM leukemia 96.3% | MOLT-4 leukemia 104%

C=CCn1c(SCC(=O)Nc2ccc(C(=O)/C=C/c3ccc(Cl)cc3)cc2)nnc1-c1ccc(Br)cc1
inactive: SK-MEL-2 melanoma 76.4% | EKVX NSCLC 101% | SN12C renal 80.3% | UO-31 renal 67.9% | TK-10 renal 83.3% | ACHN renal 78.3% | CAKI-1 renal 74.5% | A498 renal 74.6% | CCRF-CEM leukemia 79.7% | MOLT-4 leukemia 63.1%

CCCCCC(/C=N\NC(=S)N/N=C/C(=C/c1ccccc1)CCCCC)=C\c1ccccc1
inactive: SK-MEL-2 melanoma 80.9% | EKVX NSCLC 76.6% | SN12C renal 68.1% | UO-31 renal 45.4% | TK-10 renal 87.3% | ACHN renal 69.3% | CAKI-1 renal 42.1% | A498 renal 70.1% | CCRF-CEM leukemia 31.1% | MOLT-4 leukemia 42%

CC(C)c1ccc(Cc2cnc(NC(=O)c3cc(Br)cs3)s2)cc1
inactive: SK-MEL-2 melanoma 23.7% | EKVX NSCLC 43.9% | SN12C renal 49.7% | UO-31 renal 55% | TK-10 renal 46.7% | ACHN renal 41.6% | CAKI-1 renal 31.3% | A498 renal 18.8% | CCRF-CEM leukemia 20% | MOLT-4 leukemia 43.2%

Nc1nc2ccccc2c2c1S(=O)(=O)c1ccc(Cl)cc1C2=O
inactive: SK-MEL-2 melanoma 42% | EKVX NSCLC 48.2% | SN12C renal 11.4% | TK-10 renal 16.6% | ACHN renal 17.8% | CAKI-1 renal 19% | A498 renal 56.9%
active: UO-31 renal -15.2% | CCRF-CEM leukemia -10.3% | MOLT-4 leukemia 3.11%

N#Cc1nc(-c2ccc(F)cc2)oc1S(=O)(=O)N1CCCCC1
inactive: SK-MEL-2 melanoma 81.1% | EKVX NSCLC 98.5% | SN12C renal 80.2% | UO-31 renal 84.8% | CAKI-1 renal 91% | A498 renal 112%
active: TK-10 renal -69.8% | ACHN renal 3.58% | CCRF-CEM leukemia 1.84% | MOLT-4 leukemia -6.66%

N=C(N)c1ccc(-c2ccc(-c3ccc(Cl)c(Cl)c3)s2)nc1
inactive: SK-MEL-2 melanoma 102% | EKVX NSCLC 62.8% | SN12C renal 36.6% | UO-31 renal 32.7% | TK-10 renal 112% | A498 renal 90.7%
active: ACHN renal -62.8% | CAKI-1 renal -60.1% | CCRF-CEM leukemia -1.55% | MOLT-4 leukemia -26.3%

COCCn1cc(-c2csc(-c3cn(C)c4ccc(Br)cc34)n2)c2cccnc21
inactive: SK-MEL-2 melanoma 65.6% | EKVX NSCLC 58.4% | SN12C renal 69.1% | UO-31 renal 61.9% | TK-10 renal 61.5% | ACHN renal 57.1% | CAKI-1 renal 65% | A498 renal 45.6% | CCRF-CEM leukemia 67.4% | MOLT-4 leukemia 63.4%

COc1cc(/C=C2/C=C(c3ccccc3)N(CCc3ccc(S(N)(=O)=O)cc3)C2=O)cc(OC)c1OC
inactive: SK-MEL-2 melanoma 104% | EKVX NSCLC 105% | SN12C renal 105% | UO-31 renal 87.8% | TK-10 renal 96.2% | ACHN renal 103% | CAKI-1 renal 99.1% | A498 renal 86.6% | CCRF-CEM leukemia 91% | MOLT-4 leukemia 83.1%

NC(=O)c1c(NC(=O)c2ccc3ccccc3c2)sc2c1CCC(=O)C2
inactive: SK-MEL-2 melanoma 103% | EKVX NSCLC 86.2% | SN12C renal 50.5% | UO-31 renal 27.3% | TK-10 renal 95.7% | CAKI-1 renal 16.3% | A498 renal 95.2% | CCRF-CEM leukemia 15% | MOLT-4 leukemia 36.6%

c1ccc2cc(C[n+]3ccn(CCCCCCCCCCn4cc[n+](Cc5ccc6ccccc6c5)c4)c3)ccc2c1
active: SK-MEL-2 melanoma -39.4% | SN12C renal 4.24% | A498 renal 9.69% | CCRF-CEM leukemia -4.14% | MOLT-4 leukemia -43.6%
inactive: EKVX NSCLC 13.7% | UO-31 renal 77.5% | TK-10 renal 15.1% | CAKI-1 renal 74.7%

O=C1C(Cl)=C(Nc2ccc(S(=O)(=O)N3CCOCC3)cc2)C(=O)c2ccccc21
active: CCRF-CEM leukemia 6.98%
inactive: SK-MEL-2 melanoma 108% | EKVX NSCLC 53.5% | SN12C renal 78.4% | UO-31 renal 52.8% | TK-10 renal 105% | CAKI-1 renal 78.5% | A498 renal 68.8%
